The text below walks through data of PubChem BioAssay (Tox21).

Several values for one entry are separate records, joined by “and”; a condition that tells them apart may be missing. Equal values may be shown once. Inconclusive results are not listed. Activity calls are given as the source filed them. Unless noted, calls come from the whole dose curve; as a rule, active = well fitted curve in the direction sought with a large enough effect in the repeat runs; inconclusive = weak or mixed curves; inactive = no such curve, though single readings can be large; an effect the other way counts as inactive or inconclusive.

The target in assay [1] is Estrogen receptor (Homo sapiens) (UniProt P03372). The assay is described as follows: qHTS assay to identify small molecule antagonists of the estrogen receptor alpha (ER-alpha) signaling pathway using the BG1 cell line in the presence of 0.1 nM 17-beta-estradiol (AID 1259244). Note: nearly all actives have a fitted effect of over 50% in size. An outline of the steps: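 Estradiol at 0.1 nM (final) stimulates the endogenous ER-alpha of VM7Luc4E2 cells carrying an ERE-driven luciferase; compounds are co-incubated 22 h at 37C and luciferase output quantified by luminescence.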
Chain of Estrogen receptor (Homo sapiens) (P03372 whole entry, looked up): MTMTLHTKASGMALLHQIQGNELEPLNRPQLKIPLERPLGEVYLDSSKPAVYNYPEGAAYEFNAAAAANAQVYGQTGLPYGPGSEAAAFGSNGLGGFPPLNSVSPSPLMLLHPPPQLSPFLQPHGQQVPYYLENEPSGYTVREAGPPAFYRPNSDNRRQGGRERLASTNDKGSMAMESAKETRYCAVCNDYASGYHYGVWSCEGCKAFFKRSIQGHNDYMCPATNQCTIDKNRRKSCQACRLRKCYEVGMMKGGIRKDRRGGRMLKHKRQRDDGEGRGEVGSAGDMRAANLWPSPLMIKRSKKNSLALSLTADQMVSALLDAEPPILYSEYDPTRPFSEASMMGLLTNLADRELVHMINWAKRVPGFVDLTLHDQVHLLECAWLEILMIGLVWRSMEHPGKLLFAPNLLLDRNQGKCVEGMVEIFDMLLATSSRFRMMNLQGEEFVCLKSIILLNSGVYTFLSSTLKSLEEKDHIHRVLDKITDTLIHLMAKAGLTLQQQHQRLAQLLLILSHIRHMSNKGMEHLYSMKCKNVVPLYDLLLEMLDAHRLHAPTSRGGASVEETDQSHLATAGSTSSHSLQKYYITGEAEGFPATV
(In general: In qHTS, concentration-response curves come from the screen itself.)

A short description of assay [2]: qHTS assay to identify small molecule HDAC inhibitors (AID 1259364). Note: potency is the fitted concentration of half-maximal effect.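 Note: wild-type HCT-116 cells with endogenous class I/II HDAC activity; nearly all actives have a fitted effect of over 45% in size.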 The essentials: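 Read-out: luminescence of HDAC-Glo I/II reagent, 30 min RT, reflecting class I/II deacetylase activity in whole HCT-116 cells pre-exposed 2 h to DMSO-dissolved compounds.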
Assay [3] can be described thus: qHTS assay to identify small molecule HDAC inhibitors - cell viability counter screen (AID 1259365). Note: series mostly up to about 92 µM; nearly all actives have a fitted effect of over 50% in size. The essentials:
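Wild-type HCT-116 cells, 1,500/well, cultured overnight, then compound-treated 2 h at 37 C. Viability measured as ATP luminescence with CellTiter-Glo after 30 min at room temperature.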

Assay [4] is described as follows: qHTS assay to identify small molecule agonists of the sonic hedgehog signaling (Shh) pathway - cell viability counter screen (AID 1259366). Note: nearly all actives have a fitted effect of over 50% in size. An outline of the steps: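 NIH/3T3-derived Gli1-Luc reporter cells, 2,000 per well, received compound after 4 h and were treated about 23 h at 37C. Viability measured in the same wells by CellTiter-Fluor fluorescence after 1 h.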

The nature of assay [5]: qHTS assay to identify small molecule antagonists of the sonic hedgehog signaling (Shh) pathway - cell viability counter screen (AID 1259367). Note: nearly all actives have a fitted effect of over 55% in size. An outline of the steps: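 NIH/3T3-derived Gli1-Luc reporter cells (2,000 per well) rested 4 hr at 37 C, then received DMSO compounds plus conditioned medium. After 23 hr of treatment, CellTiter-Fluor was added for 1 hr at 37C and fluorescence read.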

A short description of assay [6]: qHTS assay to identify small molecule agonists of the sonic hedgehog signaling (Shh) pathway (AID 1259368; calls by dose curve;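 note: NIH/3T3-derived 3T3Gli1-Luc cells carrying a stable Gli1-driven firefly luciferase reporter; series mostly up to about 92 µM; nearly all actives have a fitted effect of over 15% in size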). An outline of the steps:
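A Gli1 transcriptional response element controlled firefly luciferase in 3T3Gli1-Luc cells. Compounds and a positive control were added 4 hr after plating, and cells were incubated a further 24 hr at 37 C before luminescence detection.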

Assay [7] is described as follows: qHTS assay to identify small molecule antagonists of the sonic hedgehog signaling (Shh) pathway (AID 1259369; calls by dose curve; note: nearly all actives have a fitted effect of over 45% in size). An outline of the steps: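 For antagonist detection, the reporter line received test compounds together with conditioned medium, incubated 24hr at 37 C, 5% CO2, then luminescence was recorded following 30min room-temperature luciferase reagent incubation.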

In assay [8] the target is Estrogen receptor beta (Homo sapiens) (UniProt Q92731). The assay is described as follows: qHTS assay to identify small molecule agonists of the estrogen receptor beta (ER-beta) signaling pathway (AID 1259377; active = well fitted activation curve with a large enough effect in the signal ratio in the repeat runs, not every such curve was filed as active; the % refers to the signal ratio). The essentials: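 ER-beta-UAS-bla HEK293T cells in medium with 2% charcoal-stripped FBS were exposed to compounds for 16 h at 37C. Beta-lactamase reporter activity was read as fluorescence after 2 h with LiveBLAzer B/G FRET substrate at room temperature.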
Chain of Estrogen receptor beta (Homo sapiens) (Q92731 whole entry, looked up): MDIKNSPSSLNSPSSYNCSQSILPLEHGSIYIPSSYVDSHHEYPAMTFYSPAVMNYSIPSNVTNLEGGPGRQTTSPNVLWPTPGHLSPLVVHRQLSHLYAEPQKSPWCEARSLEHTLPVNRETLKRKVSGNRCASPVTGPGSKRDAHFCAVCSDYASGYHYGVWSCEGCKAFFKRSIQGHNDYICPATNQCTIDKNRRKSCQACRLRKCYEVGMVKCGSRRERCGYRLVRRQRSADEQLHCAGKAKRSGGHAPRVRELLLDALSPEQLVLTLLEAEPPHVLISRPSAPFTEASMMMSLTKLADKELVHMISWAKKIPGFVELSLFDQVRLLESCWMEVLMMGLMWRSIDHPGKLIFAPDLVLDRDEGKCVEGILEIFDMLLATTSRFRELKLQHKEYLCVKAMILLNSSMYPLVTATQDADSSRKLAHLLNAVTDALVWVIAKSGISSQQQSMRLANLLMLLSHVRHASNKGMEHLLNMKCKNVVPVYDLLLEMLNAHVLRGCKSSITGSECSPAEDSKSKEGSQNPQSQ

Assay [9] is described as follows: qHTS assay to identify small molecule agonists of the androgen receptor (AR) signaling pathway in the presence of an antagonist - cell viability counter screen (AID 1259379).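 Note: MDA-kb2 human breast cancer cells carrying an MMTV luciferase reporter; series mostly up to about 92 µM; nearly all actives have a fitted effect of over 25% in size.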 The essentials:
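Seed MDA-kb2 at 3,000 cells/well; incubate 5 hr, 37C, 0% CO2. Add nilutamide to 3.0uM final, then pin compounds at 15 concentrations. Incubate 16 hr. Add CellTiter-Fluor at 15 hr, read fluorescence after 1 hr.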

Assay [10] can be described thus: qHTS assay to identify small molecule agonists of the estrogen receptor beta (ER-beta) signaling pathway - cell viability counter screen (AID 1259380). Note: nearly all actives have a fitted effect of over 30% in size. An outline of the steps: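 CellTiter-Glo read, 30 min RT, same wells as bla assay; cells ER-beta-UAS-bla HEK293T; 16 hr compound, 37C; medium 2% charcoal-stripped FBS.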
Assay [11] is described as follows: qHTS assay to identify small molecule antagonists of the estrogen receptor beta (ER-beta) signaling pathway - cell viability counter screen (AID 1259382). Note: series mostly up to about 92 µM; nearly all actives have a fitted effect of over 55% in size. An outline of the steps:
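In this multiplexed counter screen, cells were seeded at 2,000 per well in medium with 2% charcoal-stripped FBS and incubated 6 hr before compound and 1nM final E2 were added. Sixteen hours later, ATP-based luminescence reported viability.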

The target in assay [12] is Estrogen receptor (Homo sapiens) (UniProt P03372). The assay is described as follows: qHTS assay to identify small molecule agonists of the estrogen receptor alpha (ER-alpha) signaling pathway in the presence of an antagonist (AID 1259383; calls by dose curve; note: top concentration of the series differs between compounds; nearly all actives have a fitted effect of over 15% in size). An outline of the steps:
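Stably transfected VM7Luc4E2 reporter cells, kept 5 days in charcoal-stripped serum, received ICI-182,780 at 10.0nM final before compound addition. Following 22hr incubation at 37C and 5% CO2, luciferase signal was read by luminescence.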

Assay [13] in a line: qHTS assay to identify small molecule agonists or antagonists of the thyroid stimulating hormone receptor (TSHR) signaling pathway - wild type cell line counter screen (AID 1259384; calls by dose curve). The essentials:
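Wild-type HEK293 cells were plated 18 h at 37 C/5% CO2, pin-dosed with compound plus Ro20-1724 medium, held 30 min at room temperature, then given cAMP-d2 and anti-cAMP-cryptate; fluorescence was read after 1 h. Fifteen concentrations, triplicate.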

Assay [14] has as its target Thyrotropin receptor (Homo sapiens) (UniProt P16473). The assay is described as follows: qHTS assay to identify small molecule antagonists of the thyroid stimulating hormone receptor (TSHR) signaling pathway (AID 1259385; calls by dose curve; note: nearly all actives have a fitted effect of over 20% in size). An outline of the steps:
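TSHR-HEK293 cells were plated and held 18 h at 37C/5% CO2, then given compound plus Ro20-1724 and stimulated with TSH at 1.5 ng/mL final. After 30 min at room temperature, cAMP was detected with cAMP-d2/anti-cAMP-cryptate (1 h) by fluorescence.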

Assay [15] is described as follows: qHTS assay to identify small molecule agonists of the estrogen receptor alpha (ER-alpha) signaling pathway in the presence of an antagonist - cell viability counter screen (AID 1259386).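 Note: series mostly up to about 92 µM; cells exposed to compounds for 22 h at 37 °C before the viability read; nearly all actives have a fitted effect of over 30% in size.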 The essentials: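 Viability counter screen using VM7Luc4E2 (full-length ER-alpha, four ERE-luciferase). The cells were treated with compounds alongside ICI-182,780 10.0nM for 22hr, and live-cell protease fluorescence was quantified with CellTiter-Fluor.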

For assay [16], the target named is Progesterone receptor (Homo sapiens) (UniProt P06401). The assay is described as follows: qHTS assay to identify small molecule agonists of the progesterone receptor (PR) signaling pathway (AID 1346784; calls by dose curve; note: nearly all actives have a fitted effect of over 30% in size). The essentials:
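PR-UAS-bla HEK 293T cells (beta-lactamase reporter under UAS) in 2% charcoal-stripped FBS, dosed with 23 nL compound after 6 hr, incubated 16hr at 37C. LiveBLAzer B/G FRET substrate added, fluorescence read after 2 hours.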

For assay [17] the target is unchanged. The assay is described as follows: qHTS assay to identify small molecule antagonists of the progesterone receptor (PR) signaling pathway (AID 1346795; active = well fitted inhibition curve with a large enough effect in the signal ratio in the repeat runs, not every such curve was filed as active; the % refers to the signal ratio). An outline of the steps: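 PR-UAS-bla HEK293T cells with beta-lactamase reporter under UAS control, in 2% charcoal-stripped FBS, treated with compounds plus 1 nM promegestone (R5020, final) for 16 hr at 37C. Read-out: FRET beta-lactamase substrate fluorescence after 2 hr at room temperature.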

A short description of assay [18]: qHTS assay to identify small molecule antagonists of the progesterone receptor (PR) signaling pathway - cell viability counter screen (AID 1346798). Note: series mostly up to about 92 µM; nearly all actives have a fitted effect of over 50% in size. An outline of the steps:
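PR-UAS-bla HEK293T cells, 3,000/well in 2% charcoal-stripped FBS medium, dosed with compounds plus R5020 agonist and incubated 16 h at 37C. Viability then measured in the same wells by CellTiter-Glo luminescence after 30 min at RT.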

Assay [19] deals with Estrogen receptor beta (Homo sapiens) (UniProt Q92731). The assay is described as follows: qHTS assay to identify small molecule antagonists of the estrogen receptor beta (ER-beta) signaling pathway (AID 1259378; active = well fitted inhibition curve with a large enough effect in the signal ratio in the repeat runs, not every such curve was filed as active; the % refers to the signal ratio). The essentials:
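ER-beta-UAS-bla HEK293T (GripTite) cells in 2% charcoal-stripped FBS medium were preincubated 6 hr at 37C, dosed with compound, then stimulated with 1 nM E2 (final) for 16 hr; beta-lactamase reporter read by B/G FRET fluorescence after 2 hr substrate loading.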

Assay [20] deals with Androgen receptor (Homo sapiens) (UniProt P10275). The assay is described as follows: qHTS assay to identify small molecule agonists of the androgen receptor (AR) signaling pathway in the presence of an antagonist (AID 1259381; calls by dose curve; note: nearly all actives have a fitted effect of over 15% in size). The essentials: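 Test compounds at 15 concentrations were incubated for 16hr with MDA-kb2 reporter cells in presence of 3.0uM nilutamide (final). Signal: ONE-Glo luciferase luminescence.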
Chain of Androgen receptor (Homo sapiens) (P10275 whole entry, looked up): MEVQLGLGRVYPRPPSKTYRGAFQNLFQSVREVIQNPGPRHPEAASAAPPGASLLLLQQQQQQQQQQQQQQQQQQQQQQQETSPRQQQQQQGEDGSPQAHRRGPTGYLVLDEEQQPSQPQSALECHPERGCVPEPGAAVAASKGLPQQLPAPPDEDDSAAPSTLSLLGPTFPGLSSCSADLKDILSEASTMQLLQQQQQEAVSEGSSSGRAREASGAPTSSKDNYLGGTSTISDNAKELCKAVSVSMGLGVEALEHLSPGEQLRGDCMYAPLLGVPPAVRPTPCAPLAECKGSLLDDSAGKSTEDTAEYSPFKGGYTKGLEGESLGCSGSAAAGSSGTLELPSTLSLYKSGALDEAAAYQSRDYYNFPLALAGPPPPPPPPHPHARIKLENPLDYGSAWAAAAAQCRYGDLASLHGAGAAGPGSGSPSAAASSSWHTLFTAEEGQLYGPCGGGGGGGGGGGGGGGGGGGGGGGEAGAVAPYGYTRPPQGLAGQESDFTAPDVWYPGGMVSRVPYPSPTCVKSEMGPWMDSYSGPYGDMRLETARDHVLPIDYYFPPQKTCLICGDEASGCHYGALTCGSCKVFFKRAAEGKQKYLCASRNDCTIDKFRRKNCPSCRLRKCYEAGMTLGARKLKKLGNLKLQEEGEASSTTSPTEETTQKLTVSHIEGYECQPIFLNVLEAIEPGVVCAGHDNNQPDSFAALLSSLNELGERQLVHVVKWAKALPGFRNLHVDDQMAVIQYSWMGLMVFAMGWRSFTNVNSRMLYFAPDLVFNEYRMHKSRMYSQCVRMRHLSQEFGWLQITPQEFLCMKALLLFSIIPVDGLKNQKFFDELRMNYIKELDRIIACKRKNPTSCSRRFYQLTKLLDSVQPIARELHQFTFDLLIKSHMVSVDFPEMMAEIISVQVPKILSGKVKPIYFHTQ

Chain of Thyrotropin receptor (Homo sapiens) (P16473 whole entry, looked up): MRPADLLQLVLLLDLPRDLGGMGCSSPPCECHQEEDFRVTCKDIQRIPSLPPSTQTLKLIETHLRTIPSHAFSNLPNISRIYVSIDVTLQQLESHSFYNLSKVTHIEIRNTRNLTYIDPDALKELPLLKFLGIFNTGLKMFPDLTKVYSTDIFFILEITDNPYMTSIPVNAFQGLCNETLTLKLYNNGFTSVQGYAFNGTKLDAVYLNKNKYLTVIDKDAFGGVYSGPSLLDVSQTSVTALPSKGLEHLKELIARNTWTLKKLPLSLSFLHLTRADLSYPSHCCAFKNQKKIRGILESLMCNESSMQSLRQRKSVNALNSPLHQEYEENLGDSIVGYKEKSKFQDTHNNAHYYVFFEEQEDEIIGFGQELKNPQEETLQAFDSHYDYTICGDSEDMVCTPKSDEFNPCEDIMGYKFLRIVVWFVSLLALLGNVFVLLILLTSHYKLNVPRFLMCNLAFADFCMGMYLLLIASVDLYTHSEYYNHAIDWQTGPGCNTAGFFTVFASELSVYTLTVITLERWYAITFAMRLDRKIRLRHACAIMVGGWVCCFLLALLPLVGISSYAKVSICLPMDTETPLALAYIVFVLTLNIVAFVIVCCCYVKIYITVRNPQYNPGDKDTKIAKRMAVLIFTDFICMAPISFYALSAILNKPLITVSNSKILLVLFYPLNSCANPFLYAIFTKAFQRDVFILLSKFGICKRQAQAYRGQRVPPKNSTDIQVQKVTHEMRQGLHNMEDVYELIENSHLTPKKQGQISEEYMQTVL
Chain of Progesterone receptor (Homo sapiens) (P06401 whole entry, looked up): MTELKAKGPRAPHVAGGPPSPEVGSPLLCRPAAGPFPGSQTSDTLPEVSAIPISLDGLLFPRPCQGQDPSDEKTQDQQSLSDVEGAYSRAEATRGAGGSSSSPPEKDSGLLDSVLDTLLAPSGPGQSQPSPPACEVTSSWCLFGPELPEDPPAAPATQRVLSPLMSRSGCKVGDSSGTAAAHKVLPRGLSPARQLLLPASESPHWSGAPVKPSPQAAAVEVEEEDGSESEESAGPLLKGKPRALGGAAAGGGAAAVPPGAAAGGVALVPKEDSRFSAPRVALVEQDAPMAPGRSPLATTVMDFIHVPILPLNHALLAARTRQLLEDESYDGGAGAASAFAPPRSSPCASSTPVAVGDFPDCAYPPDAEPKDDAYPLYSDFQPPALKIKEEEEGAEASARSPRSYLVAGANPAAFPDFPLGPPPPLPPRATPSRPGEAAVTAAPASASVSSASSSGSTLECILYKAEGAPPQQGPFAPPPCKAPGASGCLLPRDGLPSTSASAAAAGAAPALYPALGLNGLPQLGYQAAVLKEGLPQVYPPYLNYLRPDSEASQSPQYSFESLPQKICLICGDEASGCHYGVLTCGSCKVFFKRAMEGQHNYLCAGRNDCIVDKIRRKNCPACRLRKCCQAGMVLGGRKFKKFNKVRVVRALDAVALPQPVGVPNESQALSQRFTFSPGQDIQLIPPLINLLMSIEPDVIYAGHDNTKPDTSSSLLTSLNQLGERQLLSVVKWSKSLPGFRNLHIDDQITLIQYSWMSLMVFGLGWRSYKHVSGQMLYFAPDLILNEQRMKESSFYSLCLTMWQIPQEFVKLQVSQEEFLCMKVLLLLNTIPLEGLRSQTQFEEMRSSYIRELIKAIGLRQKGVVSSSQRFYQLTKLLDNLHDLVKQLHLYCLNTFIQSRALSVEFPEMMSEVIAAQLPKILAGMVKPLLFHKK

Take `O=c1n(Cl)c(=O)n(Cl)c(=O)n1Cl`: the Potency entry in assay [1], in [2], in [4], in assay [5], in [7] and in [8] was “inactive” each time. The Potency entry in assay [10], in [11], in assay [12], in assay [14], in [17] and in assay [18] was “inactive” in each case. Further, the molecule was called inactive in assay [3], in [6], in assay [9], in [13], in assay [15] and in [16].
As for `CNC(=O)Oc1ccccc1OC(C)C`, the Potency result in assay [1], in [2], in assay [4], in assay [5], in [7] and in assay [8] was “inactive” each time. Besides, the Potency entry in assay [10], in assay [11], in assay [12], in assay [14], in [17] and in [18] was “inactive” each time. Besides, the result in assay [3], in assay [6], in assay [9], in assay [13], in assay [15] and in [16] was inactive.
On to `CCCCN(CC)C(=O)SCCC`, for which the Potency entry in assay [1], in assay [2], in assay [4], in assay [5], in assay [7] and in assay [8] was “inactive” each time. For the same molecule, the Potency result in [10], in assay [11], in [12], in assay [14], in [17] and in assay [18] was “inactive” each time. Moreover, the molecule was classed as inactive in [3], in [6], in assay [19], in assay [9], in [20] and in assay [13]. The result in assay [15] and in [16] was inactive.
Turning to `CC1C=[C-]C=C1.[C-]#[O+].[C-]#[O+].[C-]#[O+].[Mn]`, the Potency result in [1], in [2], in assay [4], in [5], in assay [7] and in assay [8] was “inactive” each time. The Potency result in assay [10], in assay [11], in assay [12], in assay [14], in [17] and in assay [18] was “inactive” each time. In addition, the molecule was classed as inactive in [3], in assay [6], in [9], in assay [13], in assay [15] and in assay [16].
On to `C1CN2CCN1CC2`, for which the Potency entry in assay [1], in assay [2], in [4], in assay [5], in assay [7] and in assay [8] was “inactive” throughout. Further, the Potency result in assay [10], in [11], in assay [12], in [14], in assay [17] and in assay [18] was “inactive” throughout. Moreover, the call in [3], in assay [6], in [19], in [9], in [15] and in assay [16] was inactive.
Take `COC(=O)NS(=O)(=O)c1ccc(N)cc1`: the Potency result in [1], in [2], in assay [4], in assay [5], in [7] and in assay [8] was “inactive” each time. Moreover, the Potency result in assay [10], in assay [11], in assay [12], in assay [14], in [17] and in assay [18] was “inactive” in each case. Moreover, the result in assay [3], in assay [6], in [19], in [9], in [15] and in [16] was inactive.
In the case of `CC(C)C1(C)N=C(c2nc3ccccc3cc2C(=O)O)NC1=O` (stereo unspecified), the Potency result in [1], in assay [2], in assay [4], in [5], in assay [7] and in [8] was “inactive” each time. The Potency entry in assay [10], in [11], in assay [12], in [14], in [17] and in [18] was “inactive” in each case. In addition, the molecule was called inactive in [3], in assay [6], in [19], in assay [9], in assay [13] and in [15]. Moreover, the molecule was called inactive in assay [16].
For the molecule `CC(C)OC(=O)Nc1cccc(Cl)c1`, the Potency result in [1], in [4], in assay [5], in [7], in assay [8] and in assay [10] was “inactive” each time. Besides, the Potency result in assay [11], in [12], in [14] and in assay [18] was “inactive” throughout. The Potency in assay [2] is 15.1 µM (active) and 13.7 µM (active). In addition, the result in assay [3], in assay [6], in [19], in assay [9], in [15] and in assay [16] was inactive.
